Screening data from PubChem.
LDHA block = blocks human lactate dehydrogenase A. 480,000 tested, 0.15% active. purified LDHA, NADH/diaphorase-resazurin fluorescence; stronger effect = lower value. P00338. activity change, % (values are at about 110 or 230 µM); in the data active = activity change below about -30%; inconclusive = mostly about -25% to -30%;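 note: plate controls were DMSO wells for no effect and wells without enzyme for full effect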
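Remaining NADH was detected by diaphorase (0.133 mg/mL) converting 37 µM resazurin to fluorescent resorufin, read at 0 and 20 minutes. The preceding 5-minute room-temperature reaction used 2 nM LDHA, 0.2 mM sodium pyruvate and 0.06 mM NADH at pH 7.4.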
RORgamma inh = blocks mouse ROR gamma transcriptional activity. Drosophila S2 Gal4-RORgamma UAS-luciferase reporter, 20 h. Potency, µM (doses to about 53.6 µM), without a hit: at the top dose activity change, negative = inhibition, actives largely listed as inhibitors. 310,000 tested, 5.4% active; note: potency is the fitted concentration of half-maximal effect; nearly all actives have a fitted effect of over 60% in size
Target sequence (P51450 whole entry, looked up, the tested form may be a part): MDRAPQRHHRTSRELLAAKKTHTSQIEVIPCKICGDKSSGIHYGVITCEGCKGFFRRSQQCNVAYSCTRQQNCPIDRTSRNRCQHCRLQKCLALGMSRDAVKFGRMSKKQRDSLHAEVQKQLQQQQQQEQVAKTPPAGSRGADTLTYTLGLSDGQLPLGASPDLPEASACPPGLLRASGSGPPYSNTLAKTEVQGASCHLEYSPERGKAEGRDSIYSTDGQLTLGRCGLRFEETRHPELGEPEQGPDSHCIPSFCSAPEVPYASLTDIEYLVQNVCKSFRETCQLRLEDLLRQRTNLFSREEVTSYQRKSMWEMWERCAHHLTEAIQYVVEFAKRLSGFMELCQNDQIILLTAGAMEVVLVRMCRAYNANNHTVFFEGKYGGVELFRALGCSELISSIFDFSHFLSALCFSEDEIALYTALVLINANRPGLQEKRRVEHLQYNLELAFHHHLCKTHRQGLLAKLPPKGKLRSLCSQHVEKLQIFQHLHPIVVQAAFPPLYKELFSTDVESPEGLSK
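Luciferase reporter read in Schneider cells carrying Gal4-RORγ (mouse) and UAS-Photinus luciferase; cells given compound 1 h before 700 uM copper sulfate induction, then incubated 20 h at ambient temperature.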
IL1B secr inh = inhibitors of inflammasome signaling (IL-1 beta secretion); THP-1 LPS/ATP IL-1B secretion, AlphaLISA, 16 h; stronger effect = lower value; activity change, % at 57.5 µM; 360,000 tested, 4.7% active; AID 743279; in the data active = activity change below about -50%; inconclusive = mostly about -30% to -49%
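Secreted IL-1B measured by AlphaLISA bead assay after 16 h compound exposure of THP-1 cells; compounds (final up to 57.5 uM) added 1 h before LPS (250 ng/mL) and ATP (1.25 mM) stimulation; lower signal means less secretion.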
TDP1 cell CPT = DT40-hTDP1 cell growth loss with CPT; chicken DT40 Tdp1-/-;hTDP1 cells + 20 nM CPT, ATP luminescence, 48 h; 420,000 tested, 12% active; Potency, µM (doses to about 46.2 µM), inactives show top-dose activity change, negative = growth inhibition, most hits filed as inhibitors; note: potency is the fitted concentration of half-maximal effect; nearly all actives have a fitted effect of over 55% in size
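Chicken DT40 Tdp1-/- cells complemented with human TDP1, 400 cells/well, exposed to compounds plus 20 nM camptothecin for at least 48 h at 37 C; viability read as ATP content by CellTiter-Glo luminescence.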
DT40 TDP1 no CPT = qHTS for Inhibitors of human tyrosyl-DNA phosphodiesterase 1 (TDP1): qHTS in cells in absence of CPT. DT40 Tdp1-/- hTDP1 cells, no CPT, ATP luminescence, 48 h. Potency, µM (titrated, usually from 46.2 µM), for the others: at the highest dose activity change, negative = growth inhibition, most hits filed as inhibitors. 420,000 tested, 15% active. AID 686978, 2013; note: potency is the fitted concentration of half-maximal effect; nearly all actives have a fitted effect of over 55% in size
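Luminescent ATP content (CellTiter-Glo) served as the growth readout. Knockout chicken DT40 cells expressing human TDP1 were exposed to compounds without camptothecin for a minimum 48 hr at 37 °C.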
VP16 counter = counter-screen for ROR gamma inhibitors: Gal4-VP16 reporter; Potency, µM (top dose mostly 53.6 µM), for inactives: at the top dose activity, negative = inhibition, most hits filed as inhibitors; 310,000 tested, 3.5% active; Drosophila S2 Gal4-VP16 UAS-luciferase, luminescence, 20 h; AID 2546;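 note: Gal4-VP16 expression switched on by copper sulfate through the metallothionein promoter; potency is the fitted concentration of half-maximal effect; nearly all actives have a fitted effect of over 50% in size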
* hit, by the source's call; i = inactive; ? = inconclusive; . = no result given. A selection: hits, their analogues and other compounds. The true share with any hit is near 18%. Unless noted, calls come from the whole dose curve; as a rule, active = well fitted curve in the direction sought with a large enough effect; inconclusive = small, poorly fitted or top-dose-only effect, or another doubt; inactive = no such curve, though single readings can be large; an effect the other way counts as inactive or inconclusive. Unless noted, % is set by controls: 0 for no effect and ±100 for the full control effect.

SMILES	LDHA block	RORgamma inh	IL1B secr inh	TDP1 cell CPT	DT40 TDP1 no CPT	VP16 counter
CCOC(=O)c1cccc(NC(=O)NCc2c(-n3cccc3)sc3c2CCN(CC)C3)c1	4	.	.	.	.	.
Cc1onc(-c2ccccc2)c1C(=O)NC(=S)NNC(=O)c1cc(-c2ccc(F)cc2)n[nH]1	-21	?	3	?	21µM*	-25%
CCc1nc2c(OCc3ccccc3C)cccn2c1N(C)C(=O)C(C)C	0	.	114	18µM*	16µM*	.
Cc1ccc(C)c(OCCOC(=O)c2ccc(CS(C)(=O)=O)cc2)c1	-14	.	.	.	.	.
COc1ccc(NC(=S)N/N=C2/CCCc3c(C)cc(C)cc32)cc1	-3	2.8µM*	22	1%	-27%	?
Cc1oc2ccc(O)c(CN3CCCC(C)C3)c2c1C(=O)Nc1ccccc1 (stereo not given)	5	.	.	10µM*	16µM*	.
COc1ccc(Cl)cc1NC(=O)COC(=O)c1sc2ccccc2c1Cl	7	.	.	.	.	.
Cc1ccccc1C(=O)O[C@H]1[C@H](Cc2ccccc2)NS(=O)(=O)[C@H]2CC3C=C[C@]12O3	-4	.	2	?	20µM*	.
CCOC(=O)N1CCN(C(=O)c2cn(CC)c3ccc(S(=O)(=O)N4CC(C)CC(C)C4)cc3c2=O)CC1 (stereo not given)	-17	35%	-7	-9%	-1%	-9%
COCCCNC(=O)C[C@@H]1C[C@@]2(C(=O)OC)CCCCC=C2N(Cc2ccc(Cl)cc2Cl)C1=O	-1	.	-5	?	16µM*	.
CCn1c(=O)c(C(=O)NNC(=O)c2ccc(Cl)cc2Cl)c(O)c2ccccc21	0	10µM*	13	?	?	?
O=C(c1cc(Cl)ccc1Cl)N1CCN(C(=O)c2cc(Cl)ccc2Cl)CC1	10	.	.	.	.	.
COc1cc(C(O)c2nc(-c3ccncc3)cs2)ccc1F (stereo not given)	-4	.	-9	?	23µM*	.
C=C(C)Cn1c(N(CC)CC)nc2c1c(=O)n(C)c(=O)n2C	3	.	.	.	.	.
O=S(=O)(Nc1ccccc1Sc1nncs1)C1=Cc2ccccc2CC1	7	.	.	.	.	.
CC(C)N(C(=O)c1ccc(Br)cc1)C(C)C	11	.	.	.	.	.
Cc1cc(NC(=O)CSc2ccc(Cl)cc2)no1	-7	32%	-16	13µM*	16µM*	-6%
CCC(=O)NCCc1sc(-c2ccc(F)cc2)nc1C	9	.	.	.	.	.
Cc1ncsc1C(=O)NCc1ccc(N2CCOCC2)nc1	8	.	.	.	.	.
CCOc1cc2[nH]c(=S)n(C3CC3)c(=O)c2cc1OCC	-2	4.5µM*	29	-28%	?	16µM*
COc1ccc(C2Nc3ccccc3C(=O)N2Cc2ccccc2)cc1COc1ccccc1OC (stereo not given)	1	.	.	.	.	.
COc1ccc(NC(=O)c2cnc(SC)nc2)cc1	-12	38%	9	15µM*	12µM*	25%
O=C(NCC(O)c1ccc(F)cc1F)c1ccc(=O)[nH]c1 (stereo not given)	11	.	.	.	.	.
CCOC(=O)c1nc(Nc2cccc(C)c2)c2ccccc2n1	-3	?	-15	23µM*	12µM*	7%
Cc1cccc(Cc2cnc(NC(=O)C3=NCCN3)s2)c1	0	3.5µM*	3	-86%	23µM*	7.9µM*
SMILES	LDHA block	RORgamma inh	IL1B secr inh	TDP1 cell CPT	DT40 TDP1 no CPT	VP16 counter
Cc1[nH]n(-c2ccccc2)c(=O)c1CCO	-2	-33%	2	-4%	-9%	0%
Cc1c(C(=O)N2CCCC2)oc2c1-c1nn(CC(=O)NCc3cccc(Br)c3)cc1CC2	32	.	.	?	?	.
Cc1nn(C)c(Cl)c1CN1CCCC(C(=O)Nc2cccc(-n3cccn3)c2)C1 (stereo not given)	-2	0%	-9	12µM*	?	-2%
CCn1c(C)cc(O)c(C(=O)Nc2cccc(Cl)c2)c1=O	-7	9%	0	?	3.7µM*	7%
O=C(CCCOc1ccc(Cl)cc1Cl)N/N=C/c1ccccc1	-1	-17%	-21	?	?	?
CC(Oc1ccc(Cl)cc1Cl)c1nc(-c2ccncc2)no1 (stereo not given)	1	.	.	.	.	.
Cc1cc(C)c(C(=O)/C=C/c2cccs2)c(=O)[nH]1	-2	-17%	-73*	?	?	6%
COc1cc(CNC(=O)c2nc(Cn3nc(C)c(Br)c3C)no2)cc(OC)c1	-8	-4%	-71*	29µM*	?	-10%
O=C(c1ccco1)N1CCCC(N2CCN(c3cccc(C(F)(F)F)c3)CC2)C1 (stereo not given)	-7	34%	?	16µM*	21µM*	17%
COc1ccc(C(c2nnnn2-c2c(C)cccc2C)N2CCN(C/C=C/c3ccccc3)CC2)cc1 (stereo not given)	-7	.	19	?	?	.
CCCCn1nnnc1C(c1cc2ccccc2o1)N1CCN(c2ncccc2C#N)CC1 (stereo not given)	-3	.	-3	?	18µM*	.
COc1ccccc1C(=O)NNC(=O)C(=O)Nc1ccc(C)cc1	-1	11µM*	40	?	?	3%
O=C1CN(C(=O)CSc2nc3ccccc3c(=O)n2CC2CCCO2)c2ccccc2N1 (stereo not given)	-11	34%	-19	-2%	-7%	4%
O=c1c(-c2ccc(Cl)cc2)nc2cnc(N3CCNCC3)nc2n1CCc1ccccc1	.	-8%	.	12µM*	18µM*	-26%
O=C(Nc1cccc(F)c1)c1ccc2c(c1)OCO2	1	36%	-2	?	?	6%
CCC(Oc1ccccc1F)C(=O)Nc1c(Cl)cccc1Cl (stereo not given)	-24	.	.	.	.	.
Oc1ccc(C2SCCS2)cc1	4	.	.	.	.	.
C/C(=N\NC(=O)COc1ccccc1-c1ccccc1)c1ccc(O)cc1O	-3	0%	169	21µM*	?	?
Cc1cc(SCC(=O)NN)c2cc(Br)ccc2n1	-8	-18%	-92*	?	?	-21%
CCCCn1nnnc1C(c1cc2ccccc2o1)N1CCCC1 (stereo not given)	1	.	18	?	-88%	.
CCN1CCN(c2nc(Nc3cccc(OC)c3)nc(N)c2[N+](=O)[O-])CC1	-4	-7%	-29	13µM*	9.2µM*	0%
Cc1ccc(S(=O)(=O)N2CCN(CCOc3c(Cl)cccc3Cl)CC2)cc1C	1	.	-1	21µM*	?	.
COc1cccc(/C=C/c2nc3ccccc3s2)c1OC(F)F	4	.	.	.	.	.
